# Test results as given in PubChem BioAssay AID1030 (National Center for Advancing Translational Sciences (NCATS), 2008).
# Screen size: about 220,000 compounds; about 16,000 (7.3%) were called active. Not shown: some 25% with an inconclusive outcome. Calls come from the whole dose curve; as a rule, active = well fitted inhibition curve with a large enough effect (not every such curve was filed as active); inconclusive = small, poorly fitted or top-dose-only effect, or another doubt; inactive = no such curve, though single readings can be large or run the other way. What follows is part of a selection rich in actives, with near analogues and random picks from the rest.
# Target: Aldehyde dehydrogenase 1A1 (Homo sapiens) (UniProt P00352)
# Sequence (P00352 whole entry, looked up): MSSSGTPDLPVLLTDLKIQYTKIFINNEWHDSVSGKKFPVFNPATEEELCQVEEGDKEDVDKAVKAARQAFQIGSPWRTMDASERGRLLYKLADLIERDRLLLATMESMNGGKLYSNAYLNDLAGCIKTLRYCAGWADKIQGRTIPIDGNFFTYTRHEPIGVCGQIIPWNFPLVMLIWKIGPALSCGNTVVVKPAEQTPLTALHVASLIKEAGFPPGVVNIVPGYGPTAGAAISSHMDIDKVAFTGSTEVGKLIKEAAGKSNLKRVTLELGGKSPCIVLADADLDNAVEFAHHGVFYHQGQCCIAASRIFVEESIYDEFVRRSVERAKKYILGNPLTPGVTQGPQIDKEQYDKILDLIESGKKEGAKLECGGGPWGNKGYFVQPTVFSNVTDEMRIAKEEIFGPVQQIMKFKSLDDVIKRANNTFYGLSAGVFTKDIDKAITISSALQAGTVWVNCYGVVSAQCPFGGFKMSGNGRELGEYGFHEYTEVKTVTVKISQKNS
# Experiment: qHTS Assay for Inhibitors of Aldehyde Dehydrogenase 1 (ALDH1A1);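 for activity, negative = inhibition: plate controls were no enzyme wells and a reference inhibitor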
# Conditions: Purified ALDH1A1, NADH fluorescence, propionaldehyde substrate; series mostly up to 75.3 µM; activity, negative = inhibition: at the top concentration
# Potency is the fitted concentration of half-maximal effect.
Structure (SMILES),"activity, negative = inhibition",Potency
Cc1ccc(S(=O)(=O)N(CC(=O)N2CCc3ccccc3C2)c2cccc(Cl)c2)cc1,,0.562 µM (active)
CN(C)/N=C/c1cn(-c2ccccc2)nc1-c1cccnc1,-3.55% (inactive),
CCOC(=O)C1CCN(c2ccc(C(=O)O)cc2[N+](=O)[O-])CC1,2.01% (inactive),
O=C(Nc1ccc(S(=O)(=O)Nc2ncccn2)cc1)c1cncc(Br)c1,15.6% (inactive),
CCOc1cc(/C=C(/C#N)c2ccc(Cl)cc2)cc(Cl)c1OCC(=O)O,-0.694% (inactive),
CCOc1ccc(NS(=O)(=O)c2cc(C)c(C)cc2C)cc1,,7.94 µM (active)
O=C(C1CCN(C2CCN(Cc3cccc4c3OCO4)CC2)CC1)N1CCOCC1,-7.94% (inactive),
CCOC(=O)c1sc(NC(=O)CSc2nc(C)cc(C(F)(F)F)n2)c(C#N)c1C,,2.24 µM (active)
O=C(/C=C/c1c(Cl)cccc1Cl)NCc1ccccc1,5.21% (inactive),
O=C(CC(NC(=O)c1ccccc1)c1ccccc1)Nc1ccc(F)c(F)c1 (centres undefined),3.66% (inactive),
N#Cc1ncc(C(F)(F)F)cc1Oc1cccnc1,10.8% (inactive),
c1ccc(CN=C2Nc3ccccc3CS2)nc1,0.764% (inactive),
Cc1ccnc(NC(=O)c2ccco2)n1,-4.29% (inactive),
CSc1ncccc1C(=O)OCc1ccc(Br)cc1,9.11% (inactive),
O=c1ccn([C@@H]2O[C@H](COP(=O)(O)OP(=O)(O)OP(=O)(O)O)[C@@H](O)[C@H]2O)c(=O)[nH]1,6.39% (inactive),
O=C(Nc1ccccc1N1CCN(C(=O)c2ccccc2)CC1)c1ccc2c(c1)OCO2,,10 µM (active)
CCCn1c(SCC(=O)Nc2c(C)cccc2C)nnc1C(C)C,8.79% (inactive),
O=C(NNc1ccccn1)c1ccc(Cl)nc1,-11.2% (inactive),
CC(C)N(C(=O)c1ccc(-c2ccccc2F)cc1)C(C)C,-6.51% (inactive),
O=C(CCN1C(=O)c2ccccc2C1=O)NCCCn1ccnc1,-1.64% (inactive),
Cc1ccc(OCC(=O)Nc2ccc(S(=O)(=O)Nc3ccccn3)cc2)cc1,-0.623% (inactive),
CCOC(=O)c1ccc(N2C(=O)CC(N3CCN(C(=O)c4ccccc4)CC3)C2=O)cc1 (centres undefined),,3.55 µM (active)
COc1ccc(OCCCC(=O)NCCc2ccccc2)cc1,6.31% (inactive),
CC(=O)c1c(C)[nH]c(C(=O)NCc2ccc(C)cc2)c1C,-5.82% (inactive),
COc1ccc(NC(=O)CSc2ncnc3[nH]ncc23)cc1,,11.2 µM (active)
CC(=O)Nc1ccccc1NC(=O)c1cc(C)cc(C)c1,9.85% (inactive),

Structure (SMILES),"activity, negative = inhibition",Potency
COc1ccc(N2CCN(C(=O)C3CCN(S(=O)(=O)c4ccc(C)cc4)CC3)CC2)cc1,-7.46% (inactive),
COc1ccc(-c2nc(SCC(=O)N3CCOCC3)n[nH]2)cc1,12.9% (inactive),
O=C(NCc1cccs1)c1cc(-c2ccccn2)nc2ccc(Br)cc12,6.33% (inactive),
O=C(NCc1ccc2c(c1)OCO2)c1ccc(Cl)s1,11.5% (inactive),
CCCCN(C(=O)/C=C/c1ccco1)c1c(N)n(CC(C)C)c(=O)[nH]c1=O,3.6% (inactive),
COc1cc(CNCCN(C)C)ccc1OCc1c(F)cccc1Cl,1.84% (inactive),
O=C(Nc1ccccc1Cl)c1ccc2nsnc2c1,0.565% (inactive),
Cc1cnc(NC(=O)CSc2nnc(-c3ccccc3)n2Cc2ccccc2)s1,-1.75% (inactive),
Cn1cnc([N+](=O)[O-])c1Sc1ccccc1,,11.2 µM (active)
CCc1nnc(NS(=O)(=O)c2ccc(NC(=S)NC(=O)/C=C/c3cccs3)cc2)s1,,12.6 µM (active)
Cc1ccc(C(=O)O)cc1NC(=O)c1ccc(Cn2nc(C)c(Cl)c2C)o1,-5.73% (inactive),
COc1ccccc1C1C(C#N)=C(N)Oc2c1c(-c1ccccc1)nn2-c1ccccc1 (centres undefined),1.85% (inactive),
O=C(Cn1nnc(-c2ccccc2)n1)NCc1ccc2c(c1)OCO2,0.62% (inactive),
Cc1ccc(S(=O)(=O)NCCSC(C)(C)C)cc1,,17.8 µM (active)
Oc1ccc(CNc2ccccc2O)cc1,,3.98 µM (active)
COCC(C)NC(=O)c1ccc(Cl)c(Cl)c1 (centres undefined),3.63% (inactive),
Cc1ccc(NC(=O)O[C@@H]2C(=O)c3cc(Br)ccc3O[C@H]2c2ccc3c(c2)OCO3)cc1Br,-1.23% (inactive),
CSCCC(NC(=O)c1ccco1)C(=O)OCC(=O)Nc1ncc(Cl)c(C)c1Cl (centres undefined),,22.4 µM (active)
CCCCCOC(=O)C1=C(C)Nc2nnnn2C1c1ccc(OC)c(OC)c1OC (centres undefined),-12.1% (inactive),
COC(=O)CNC(=O)c1ccc2c(c1)S(=O)(=O)c1ccccc1C2=O,,11.2 µM (active)
O=C(Cn1nnc2ccccc2c1=O)NCc1ccc(Cl)cc1,0.87% (inactive),
CC(=O)N(CCCN(C)C)c1nc2ccc(C)cc2s1,9.7% (inactive),
CC(=O)Nc1ccn(Cc2c(F)cccc2Cl)n1,11.3% (inactive),
CCC(C)(C)NC(=O)C1c2ccccc2Oc2ccccc21,-1.36% (inactive),
Cc1ccc(Cl)cc1-c1ccc(/C=N/n2cnnc2)o1,2.14% (inactive),
C/C(N)=C(/C#N)C(=O)COC(=O)C1CCN(C(=O)c2ccc(Cl)cc2)CC1,6.17% (inactive),

Structure (SMILES),"activity, negative = inhibition",Potency
O=C(CSc1nnc(-c2ccccc2)o1)N1CCOCC1,8.79% (inactive),
CC(C)(C)N(Cc1ccccc1)C(=O)COC(=O)CCc1c[nH]c2ccccc12,-11.5% (inactive),
Cc1nn(C)c(Oc2ccccc2)c1[N+](=O)[O-],3.36% (inactive),
CSc1nc(C)cc(SC(C(C)=O)C(=O)Nc2ccccc2)n1 (centres undefined),,15.8 µM (active)
CN1CCN(C(=O)Cn2c(C(F)(F)F)nc3ccccc32)CC1,1.59% (inactive),
CCOC(=O)N1CCN(C(=O)c2ccccc2N(Cc2ccccc2)S(=O)(=O)c2ccc(OC)cc2)CC1,3.86% (inactive),
CC(C)C1N=C2c3ccccc3N=C(SCC(=O)c3ccc(O)c(O)c3)N2C1=O (centres undefined),,0.631 µM (active)
Cc1ccc(NCc2n[nH]c(=S)n2-c2ccccc2)cc1Cl,-12.3% (inactive),
COc1ccc(C(=O)Nc2ccccc2C(=O)N/N=C/c2ccc(O)c(OC)c2)cc1,3.47% (inactive),
C=C(C)CSc1nc(N)c2c3c(sc2n1)CCC3,1.92% (inactive),
Cc1cccc(C(=O)Nc2ccc(CC(=O)O)cc2)c1,-3.62% (inactive),
Cc1ccc2nc(CC(=O)c3ccc4ccccc4c3)c(=O)[nH]c2c1,12.1% [at 13.5 µM] (inactive),
CC1(C)CC(=O)C2=C(C1)Nc1cc(C(=O)c3ccccc3)ccc1NC2c1ccccn1 (centres undefined),-11.7% (inactive),
O=C(Cc1cccc2ccccc12)NCCC1=CCCCC1,-7.28% (inactive),
CC(C)CCC(C)NC(=O)c1ccc2nccnc2c1 (centres undefined),,20 µM (active)
COc1ccc(Cl)cc1-n1c(C)cc(C(=O)OCC(=O)N2CC(=O)Nc3ccccc32)c1C,0.822% (inactive),
COc1ccccc1-n1nnnc1S(=O)(=O)Cc1ccc(Cl)cc1,,2.51 µM (active)
O=c1[nH]n(-c2ccc([N+](=O)[O-])cc2)c(=O)c2ccccc12,0.106% (inactive),
CCOc1ccc2nc(NC(=O)CSc3nc4c(c(=O)n(C)c(=O)n4C)n3CC)sc2c1,-1.29% (inactive),
O=S(=O)(Nc1ccc(Oc2ncccn2)c(Cl)c1)c1ccc(F)cc1,,10 µM (active)
COc1ccc(NC(=O)c2cccc(NC(=O)c3ccco3)c2)c(OC)c1,8.92% (inactive),
Cc1ccc(OCc2n[nH]c(=S)n2-c2ccc(C)cc2)cc1,9.12% (inactive),
COC(c1ccccc1)c1nnc(CCC(=O)N2CCN(CCOc3ccccc3)CC2)o1 (centres undefined),6.64% (inactive),
Cn1c(=O)c2c(ncn2CC(=O)N/N=C/c2cn[nH]c2-c2ccc(F)cc2)n(C)c1=O,9.19% (inactive),
OCCC1CN(Cc2cccc(OC3CCCC3)c2)CCN1Cc1ccsc1 (centres undefined),3.75% (inactive),
O=C(CCC1CCCN(Cc2ccc(O)c(Cl)c2)C1)NCc1ccccc1F (centres undefined),-7.56% (inactive),

Structure (SMILES),"activity, negative = inhibition",Potency
[O-][n+]1c2c(nn1-c1ccc(Cl)c(Cl)c1)-c1nonc1CC2,12.6% (inactive),
O=P(O)(O)C(O)c1ccc2ccccc2c1 (centres undefined),3.77% (inactive),
COc1ccc(N2CCN(C(=O)CSc3ncnc4c3cnn4-c3ccc(OC)cc3)CC2)cc1,5.3% (inactive),
COc1ccc(Cn2nnc3c(=O)[nH]c(C4CCN(C(=O)c5ccccc5Cl)CC4)nc32)cc1,,14.1 µM (active)
Cc1ccccc1-c1nnc(SCC(=O)NCc2ccc3c(c2)OCO3)n1C,-4.71% (inactive),
O=c1cnnc(Nc2ccccc2)[nH]1,4.48% (inactive),
OC(COCCC12CC3CC(CC(C3)C1)C2)CN1CCCCC1 (centres undefined),,20 µM (active)
Cc1ccc(COc2ccc(C(=O)NN)cc2)cc1,,1 µM (active)
Cn1c(-c2ccc(F)cc2)cnc1SCC(=O)NNC(=O)Cc1ccccc1,0.789% (inactive),
CCOC(=O)CSC1=N/C(=C/c2ccc(-n3cncn3)cc2)C(=O)N1C(C)=O,7.89% (inactive),
CCCCC(NC(=O)c1cccc(Br)c1)C(=O)O (centres undefined),5.42% (inactive),
Cc1cccc(C)c1NC(=O)CNC(=O)Cc1ccc(Br)cc1,7.71% (inactive),
Cc1cc(C)cc(NC(=O)COC(=O)c2cc(C)oc2C)c1,4.92% (inactive),
CCOc1ccccc1N=C1NC(=O)CS1,-7.47% (inactive),
CC(Sc1nncn1C)C(=O)Nc1cc(C(F)(F)F)ccc1N1CCOCC1 (centres undefined),8.74% (inactive),
CCOc1ccc(OCc2cccc(C(=O)N(CC)CC)c2)cc1,-11.7% (inactive),
Cc1cccc(NC(=S)N2CCCC(c3nc4ccccc4[nH]3)C2)c1 (centres undefined),-4.99% (inactive),
O=C1/C(=C\Nc2ccccc2)CCN1c1ncccn1,,20 µM (active)
S=C(Nc1ccc(Br)cc1Cl)N1CCC2(CC1)OCCO2,2.04% (inactive),
CC(NC(=O)C(=O)N/N=C/c1ccc(Cl)cc1)c1ccccc1 (centres undefined),-4.56% (inactive),
CC(C)c1nc(CNC(=O)CC2C(=O)NCCN2Cc2ccoc2)cs1 (centres undefined),-6.59% (inactive),
COC(=O)c1sc(SC)c(S(=O)(=O)C(C)C)c1N/N=C(\C#N)S(=O)(=O)c1ccccn1,-9.06% (inactive),
O=C1c2oc3ccc(Br)cc3c(=O)c2C(c2cccc(F)c2)N1CCO (centres undefined),2.17% (inactive),
O=C(c1ccccn1)c1ncc(C(F)(F)F)cc1Cl,17.1% (inactive),
O=C(CCc1n[nH]c(=O)[nH]c1=O)N/N=C/c1ccc(Br)o1,-3.34% (inactive),
CC(C)n1c(=O)[nH]c2cc(C(=O)Nc3ccccc3)ccc21,6.98% (inactive),
